Reference: PubChem BioAssay (NCATS)
Records with an inconclusive call do not appear. Where a call stands in place of a potency, no number is given. Activity calls are given as the source filed them. The call rests on the fitted dose curve; in most records, active means well fitted cell-killing curve with a large enough effect; inconclusive means small, poorly fitted or top-dose-only effect; inactive means flat fitted curve, though single readings scatter. Numbered stars: 1 amine (or outer) side, 2 acyl side, 3 side chain; on linkers, the order of the positions; unused ones are H or OH. Bridge positions count the residues as written; N and C are the ends. Square brackets hold non-standard residues; d marks the D form. Peptide text beside a SMILES is read from it. I, II: the chains in the order shown. Actinocin(9to1) = Cc1c2oc3c(C)ccc(C(=O)[*:1])c3nc-2c(C(=O)[*:2])c(N)c1=O; NMeV = CN[C@H](C(=O)O)C(C)C; Sar = CNCC(=O)O
Potency means the concentration at half of the fitted maximal effect.

Assay: qHTS of pediatric cancer cell lines to identify multiple opportunities for drug repurposing: Primary screen for DAOY cells (AID 1347090); further: nearly all actives have a fitted effect of over 55% in size
Conditions: DAOY medulloblastoma viability, CellTiter-Glo luminescence, 48 h; series mostly up to 46 µM
Source text: Drug repurposing or repositioning has been offered as a strategy for drug development in oncology programs. This approach has special potential for childhood cancers and other rare or orphan diseases, where the expected return on new drug development has been a disincentive to pharmaceuticals.
In this project we exploit the poly-pharmacology of drugs to discover new indications via phenotypic screening of a panel of 19 well-characterized cell lines derived from solid tumors seen in children and adolescents. The goal is to identify approved drugs with previously unrecognized anticancer properties that has the potential to reveal new mechanisms and biological processes involved in carcinogenesis or drug resistance. We employed a titration-based paradigm (quantitative high-throughput screening or qHTS), where all compounds were tested at multiple concentrations for their effect on cell viability. Concentration-response curves (CRCs) were derived directly from the primary screen, and both potency and efficacy values were used to identify compounds with robust bioactivity profiles. We screened the NIH Chemical Genomics Center (NCGC) Pharmaceutical Collection (NPC) and Mechanism Interrogation Plate (MIPE) small molecule collections of approved and investigational compounds against these cell lines; and measured metabolically active cells after 48 hours of compound treatment as a proxy for cell viability.
Assay Submitter: Nathalia J. Martinez, National Center for Advancing Translational Sciences, National Institutes of Health, Rockville, MD, USA; email: natalia.martinez@nih.gov
[1] Shen, M et al. Quantitative high-throughput phenotypic screening of pediatric cancer cell lines identifies multiple opportunities for drug repurposing. Oncotarget 2017 Dec 19;9(4):4758-4772. PMID 29435139.
The cells were obtained from University of North Carolina (UNC), Pediatric Preclinical Testing Program (PPT), and Coriell Institute (CI).
qHTS cell viability assay:
Cells were assayed in growth media at a density of 500-1,000 cells/well. Five microliters of cells were dispensed into 1,536-well, white, solid-bottom, TC-treated plates (Greiner Bio One) using a multidrop dispenser and incubated at 37 degrees C, 5% CO2, under a humidified atmosphere for 5 hours. Twenty-three nanoliters of compounds and controls (neutral control DMSO or positive control bortezomib at final concentration of 2.3 µM) were subsequently transferred by Kalypsys pintool. For primary screens, the MIPE collection was tested at 11-point dilutions (final concentrations range from 0.78 nM to 46 µM) and the NPC collection at 8-point dilutions (final concentrations range from 0.59 nM to 46 µM). Compounds tested in follow-up screens were assayed at 11-point dilutions. Cells were incubated for 48 hours, followed by addition of 3 uL of CellTiter-Glo (Promega). After a 15 min incubation at room temperature, samples were analyzed for luminescence intensity using a ViewLux High-throughput CCD imager equipped with clear filters.
For `Cc1c2oc3c(C)ccc(C(=O)N[C@@H]4C(=O)N[C@H](C(C)C)C(=O)N5CCC[C@H]5C(=O)N(C)CC(=O)N(C)[C@@H](C(C)C)C(=O)O[C@@H]4C)c3nc-2c(C(=O)N[C@@H]2C(=O)N[C@H](C(C)C)C(=O)N3CCC[C@H]3C(=O)N(C)CC(=O)N(C)[C@@H](C(C)C)C(=O)O[C@@H]2C)c(N)c1=O` (I: T[dV]P[Sar][NMeV] / II: T[dV]P[Sar][NMeV]; ester I:1-I:C, II:1-II:C; linker I:N-II:N via Actinocin(9to1)), the Potency was 0.0211 µM (active).
In the case of `CC(=O)N(O)CCCCCNC(=O)CCC(=O)N(O)CCCCCNC(=O)CCC(=O)N(O)CCCCCN`, the Potency is reported as 8.41 µM (active).
In the case of `CC(=O)Nc1c(I)cc(I)c(C(=O)O)c1I`, the Potency is reported as “inactive”.
For `Cc1c(F)c(N2CCNC(C)C2)cc2c1c(=O)c(C(=O)O)cn2C1CC1` (stereo not given), the Potency was “inactive”.
With `Oc1ccc(Cl)cc1Sc1cc(Cl)ccc1O` the Potency was 21.1 µM (active).
With `C[C@]12C=CC(=O)C=C1CC[C@@H]1[C@@H]2[C@@H](O)C[C@@]2(C)[C@H]1CC[C@]2(O)C(=O)CO` the Potency was “inactive”.
For `C[n+]1c2cc(N)ccc2cc2ccc(N)cc21` (tested in a mixture with another compound), the Potency was 21.1 µM (active).
With `Cc1c(C)n(Cc2ccccc2)c2ccc(C(=O)OCCN(C)C)cc12` the Potency was “inactive”.
In the case of `CN(C)CCOc1ccccc1Cc1ccccc1`, the Potency is reported as “inactive”.
For `OCc1ccccc1O`, the Potency was “inactive”.
For `NC(=O)CC[C@@H]1NC(=O)[C@H](Cc2ccccc2)NC(=O)[C@H](Cc2ccc(O)cc2)NC(=O)CCSSC[C@@H](C(=O)N2CCC[C@H]2C(=O)N[C@@H](CCCN=C(N)N)C(=O)NCC(N)=O)NC(=O)[C@H](CC(N)=O)NC1=O`, the Potency was “inactive”.
For `C=C1C[C@H]2[C@@H]3C=C(C)C4=CC(=O)CC[C@]4(C)[C@H]3CC[C@]2(C)[C@@]1(OC(C)=O)C(C)=O`, the Potency was “inactive”.
With `O=C(Nc1ccc(Cl)c(Cl)c1)C1CC1` the Potency was “inactive”.
For `N[C@@H](CCC(=O)N[C@@H](CS)C(=O)NCC(=O)O)C(=O)O`, the Potency was “inactive”.
For `CC(C)(C)NC(=O)[C@@H]1CN(Cc2cccnc2)CCN1C[C@@H](O)C[C@@H](Cc1ccccc1)C(=O)N[C@H]1c2ccccc2C[C@H]1O`, the Potency was “inactive”.
In the case of `Nc1ccc(C(=O)Nc2ccccc2N)cc1`, the Potency is reported as 16.8 µM (active).
For `CCCCCCCCCCOCC(O)CN` (stereo not given), the Potency was “inactive”.
For `CC(=O)OCC(=O)[C@@]12N=C(C)O[C@@H]1C[C@H]1[C@@H]3CCC4=CC(=O)C=C[C@]4(C)[C@H]3[C@@H](O)C[C@@]12C`, the Potency was “inactive”.
With `Cc1cccc(C)c1NC(=O)CN1CCN(CCCC(c2ccc(F)cc2)c2ccc(F)cc2)CC1` the Potency was “inactive”.
With `O=C(CCCN1CCC(O)(c2ccc(Br)cc2)CC1)c1ccc(F)cc1` the Potency was “inactive”.
In the case of `CCCCCCc1ccc(O)cc1O`, the Potency is reported as “inactive”.
In the case of `Nc1nc2ncc(CNc3ccc(C(=O)N[C@@H](CCC(=O)O)C(=O)O)cc3)nc2c(=O)[nH]1`, the Potency is reported as “inactive”.
With `CCCCOc1cc(C(=O)NCCN(CC)CC)c2ccccc2n1` the Potency was “inactive”.
In the case of `Cc1c(C)n(CCN(C)C)c2ccc(C(=O)OCCN(C)C)cc12`, the Potency is reported as “inactive”.
With `O=C(O)CCCCC(=O)O` the Potency was “inactive”.
In the case of `CCCCCCC[N+](CC)(CC)CCCCc1ccc(Cl)cc1`, the Potency is reported as 26.6 µM (active).
In the case of `CC(C)(Oc1ccc(Cl)cc1)C(=O)O`, the Potency is reported as “inactive”.
In the case of `N[C@H](Cc1c[nH]c2ccccc12)C(=O)O`, the Potency is reported as “inactive”.
For `Cc1c(C(N)=O)cc([N+](=O)[O-])cc1[N+](=O)[O-]`, the Potency was “inactive”.
For `CCCC(=O)Nc1ccc(OCC(O)CNC(C)C)c(C(C)=O)c1` (stereo not given), the Potency was “inactive”.
With `c1ccc(CNCCNCc2ccccc2)cc1` the Potency was “inactive”.
With `CO/N=C1\CN(c2nc3c(cc2F)c(=O)c(C(=O)O)cn3C2CC2)CC1CN` (stereo not given) the Potency was “inactive”.
For `C[C@H](O)C(=O)Nc1c(I)c(C(=O)NC(CO)CO)c(I)c(C(=O)NC(CO)CO)c1I`, the Potency was “inactive”.
For `c1ccc(OCc2ccc(CCCN3CCOCC3)cc2)cc1`, the Potency was “inactive”.
For `Cc1cc(O)c(C(C)C)cc1Cl`, the Potency was “inactive”.
For `CCOC(=O)COc1ccc2c(C)c(CCN(CC)CC)c(=O)oc2c1Cl`, the Potency was “inactive”.
In the case of `C=CCc1ccc(O)c(OC)c1`, the Potency is reported as “inactive”.
With `O=c1[nH]c(=O)n([C@H]2CCCO2)cc1F` the Potency was “inactive”.
For `CCN1CCC[C@H]1CNC(=O)c1c(OC)ccc(Br)c1OC`, the Potency was “inactive”.
For `CCOC(=O)OC(C)OC1=C(C(=O)Nc2ccccn2)N(C)S(=O)(=O)c2ccccc21` (stereo not given), the Potency was “inactive”.
